Experimental data as given in PubChem BioAssay (NCATS).
“And” between values parts separate entries of the source, which are not always exact repeats. Identical values can stand only once. Results filed as inconclusive are left out. The source made the active and inactive calls. The call rests on the fitted dose curve; in most records, active means well fitted curve in the direction sought with a large enough effect; inconclusive means small, poorly fitted or top-dose-only effect, or another doubt; inactive means no such curve, though single readings can be large; an effect the other way counts as inactive or inconclusive. Square brackets hold non-standard residues; d marks the D form. Peptide text beside a SMILES is read from it. ξ: configuration not given here. ξLac(3-iPr) = CC(C)CC(O)C(=O)O; NMeV = CN[CH](C(=O)O)C(C)C; βAla = NCCC(=O)O

Tests used:
[1] = molecular target: Cellular tumor antigen p53 (Homo sapiens) (UniProt P04637); experiment: Primary qHTS for small molecule compounds that upregulate eGFP-tagged delta133p53alpha (in N-terminal) cells. (AID 2060322); conditions: NCI-H358 eGFP-delta133p53alpha fluorescence, 24 h; activation: hits give high values;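 further: cells pre-induced with doxycycline then dosed without doxycycline; 0% = DMSO vehicle and 100% = reference activator; nearly all actives have a fitted effect of over 75% in size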
Summary of the method: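 NCI-H358 cells pre-induced 24 h with 10 ng/ml doxycycline for eGFP-delta133p53alpha, plated dox-free and exposed 24 h at 37C to titrated compounds. Fixed, Hoechst-stained; gated GFP peak intensity by laser scanning cytometry, normalized to DMSO (0%) and 57.5 uM 5-azacytidine (100%).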

[2] = molecular target: Aldehyde dehydrogenase, mitochondrial (Homo sapiens) (UniProt P05091); experiment: qHTS for Inhibitors of the Aldehyde Dehydrogenase Family (ALDH2) Primary screen (AID 2061308); conditions: ALDH2 enzyme inhibition qHTS, 1536-well; series mostly up to 56 µM;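 further: plate controls were vehicle for no effect and reference inhibitor for full effect; nearly all actives have a fitted effect of over 55% in size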
[3] = molecular target: Retinaldehyde dehydrogenase 3 (Homo sapiens) (UniProt P47895); experiment: qHTS for Inhibitors of the Aldehyde Dehydrogenase Family (ALDH1A3) Primary screen (AID 2061315); conditions: ALDH inhibition qHTS; series mostly up to 56 µM;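 further: plate controls were DMSO vehicle for no effect and reference inhibitor for full effect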

Cellular tumor antigen p53 (Homo sapiens), sequence (P04637 whole entry, looked up): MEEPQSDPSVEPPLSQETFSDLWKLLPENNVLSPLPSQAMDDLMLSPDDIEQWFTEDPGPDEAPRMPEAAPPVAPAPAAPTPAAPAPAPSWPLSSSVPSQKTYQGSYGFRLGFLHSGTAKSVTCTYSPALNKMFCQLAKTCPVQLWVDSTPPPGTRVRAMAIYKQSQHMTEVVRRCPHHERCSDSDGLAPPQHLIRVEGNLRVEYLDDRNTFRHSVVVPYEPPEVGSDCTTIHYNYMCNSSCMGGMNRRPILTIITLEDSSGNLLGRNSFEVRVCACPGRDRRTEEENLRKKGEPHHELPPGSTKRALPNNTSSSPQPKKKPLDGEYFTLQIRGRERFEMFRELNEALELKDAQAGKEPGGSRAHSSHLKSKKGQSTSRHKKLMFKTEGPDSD

N#CC1C(=O)Nc2scc(-c3ccc(-c4ccccc4O)cc3)c2C1=O (centres undefined)
inactive: activation [1] 17% | Potency [2] | Potency [3]

CCOc1ccc(-c2ccc(Cn3c(CC(C)(C)C(=O)O)c(SC(C)(C)C)c4cc(OCc5ccc(C)cn5)ccc43)cc2)cn1
inactive: activation [1] -1% and 3% | Potency [2] | Potency [3]

C=CCc1ccc(O[C@@H]2O[C@H](CO[C@@H]3O[C@@H](C)[C@H](O)[C@@H](O)[C@H]3O)[C@@H](O)[C@H](O)[C@H]2O)cc1
inactive: activation [1] 3.57% | Potency [2] | Potency [3]

CC(C)CC1OC(=O)C2CCCN2C(=O)CCNC(=O)C(Cc2ccccc2)NC(=O)C(C(C)C)N(C)C(=O)C(C(C)C)N(C)C1=O (centres undefined) (cyclo([ξLac(3-iPr)][NMeV][NMeV]F[βAla]P); configuration not given here)
inactive: activation [1] -23.7% | Potency [2] | Potency [3]

COc1c(C)c(OCC=C(C)C)cc2c1CNC2=O
inactive: activation [1] -19.8% | Potency [2] | Potency [3]

CC(=O)OCC1OC(O[C@H]2CC[C@@]3(C)C(CC[C@]4(C)C3CC=C3[C@@H]5CC(C)(C)CC[C@]5(C(=O)O)CC[C@]34C)[C@]2(C)CO)C(O)C(O)C1OC1OC(C)C(O)C(OC2OCC(O)C(O)C2O)C1O (some centres undefined)
inactive: activation [1] -6.11% | Potency [2] | Potency [3]

C[C@@H](CC[C@@H]1[C@@]2(C)CCCC(C)(C)C2CC[C@@]1(C)O)CC(=O)O (some centres undefined)
inactive: activation [1] -12.2% | Potency [2] | Potency [3]

COC(=O)C1=CO[C@@H](O[C@@H]2O[C@H](CO)[C@@H](O)[C@H](O)[C@H]2O)[C@@H]2[C@@H](C(=O)O)CC[C@H]12
inactive: activation [1] -5.34% | Potency [2] | Potency [3]
